A selection: hits, their analogues and other compounds. The true share with any hit is near 19%.
DT40 TDP1 no CPT: qHTS for Inhibitors of human tyrosyl-DNA phosphodiesterase 1 (TDP1): qHTS in cells in absence of CPT. 15% of 420,000 active. Potency, µM (highest dose often 46.2 µM), for inactives: top-dose activity change, negative = growth inhibition, hits mostly inhibitors. DT40 Tdp1-/- hTDP1 cells, no CPT, ATP luminescence, 48 h; further: potency means the concentration at half of the fitted maximal effect; nearly all actives have a fitted effect of over 55% in size
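Growth of hTDP1-complemented DT40 Tdp1-knockout cells is measured by ATP luminescence after at least 48 hr compound exposure at 37 °C, with DMSO substituting for the 20 nM CPT used in the parallel screen.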
HT1080 IDH1KD tx: kills HT-1080 cells with IDH1 knockdown; HT-1080 IDH1 knockdown viability, ATP luminescence, 48 h; Potency, µM (highest dose often 46.1 µM), inactives show at the highest dose activity, negative = toxicity, most hits filed as cytotoxic; 2% of 360,000 active; AID 686971;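 further: potency means the concentration at half of the fitted maximal effect; 0% = DMSO wells and -100% = cell-free medium wells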
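CellTiter-Glo luminescence after 48 h compound exposure at 37 degrees C of IDH1-knockdown HT-1080 cells in 5% FBS RPMI. %Activity scaled between DMSO wells and cell-free media wells, with curves fitted and assigned curve classes.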
HT1080-NT tox: kills 2HG-producing HT-1080-NT fibrosarcoma cells; HT-1080-NT fibrosarcoma viability, CellTiter-Glo ATP luminescence, 48 h; Potency, µM (top dose mostly 46.1 µM), inactives show top-dose activity, negative = less viability, most hits filed as cytotoxic; 1.6% of 360,000 active;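 further: NT is the 2HG producing partner of a matched IDH1 knockdown line; potency means the concentration at half of the fitted maximal effect; 0% = DMSO-treated cells and -100% = media-only wells without cells; nearly all actives have a fitted effect of over 55% in size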
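Luminescent CellTiter-Glo readout after 48 hours of compound exposure at 37 degrees C defined viability of HT-1080-NT cells. Activity was normalized to DMSO wells and cell-free media wells; concentration-response curves were fitted and assigned curve classes.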
DT40 TDP1 CPT: DT40-hTDP1 cell growth loss with CPT; 12% of 420,000 active; AID 686979; Potency, µM (titrated, usually from 46.2 µM), without a hit: top-dose activity change, negative = growth inhibition, actives largely listed as inhibitors; chicken DT40 Tdp1-/-;hTDP1 cells + 20 nM CPT, ATP luminescence, 48 h; further: potency means the concentration at half of the fitted maximal effect; nearly all actives have a fitted effect of over 55% in size
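Chicken DT40 Tdp1-/- cells complemented with human TDP1, 400 cells/well, exposed to compounds plus 20 nM camptothecin for at least 48 h at 37 C; viability read as ATP content by CellTiter-Glo luminescence.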
IL1B secr inh: blocks inflammasome-driven IL-1 beta release; 4.7% of 360,000 active; AID 743279; THP-1 LPS/ATP IL-1B secretion, AlphaLISA, 16 h; stronger effect = lower value; activity change, % at 57.5 µM; in the data active means activity change below about -50%; inconclusive means mostly about -30% to -49%
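Secreted IL-1B measured by AlphaLISA bead assay after 16 h compound exposure of THP-1 cells; compounds (final up to 57.5 uM) added 1 h before LPS (250 ng/mL) and ATP (1.25 mM) stimulation; lower signal means less secretion.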
* = called active by the depositor; ? = inconclusive; . = no result shown; ! = not active in a repeat. Unless noted, the call rests on the fitted dose curve; in most records, active means well fitted curve in the direction sought with a large enough effect; inconclusive means small, poorly fitted or top-dose-only effect, or another doubt; inactive means no such curve, though single readings can be large; an effect the other way counts as inactive or inconclusive. Unless noted, on the % scale 0 is the no-effect control and ±100 the full control effect.

SMILES | DT40 TDP1 no CPT | HT1080 IDH1KD tx | HT1080-NT tox | DT40 TDP1 CPT | IL1B secr inh
C[C@H](CO)N1C[C@H](C)[C@@H](CN(C)C(=O)Nc2ccc(C(F)(F)F)cc2)Oc2c(NC(=O)Nc3ccc4c(c3)OCO4)cccc2C1=O | 18µM* | -9% | -23% | ? | ?
COc1ccc2nc(C)cc(N3CCN(c4ccccc4)CC3)c2c1 | 18µM* | -27% | ? | 21µM* | -65*
Clc1ccccc1OCCCOc1cccc2cccnc12 | ? | -16% | 2% | 15µM* | ?
COC(=O)c1cn(Cc2ccccn2)c(=O)c2ccccc12 | -2% | 3% | 11% | 9% | 10
CSc1ncc(Cl)c(C(=O)Nc2nc3ccc(F)cc3s2)n1 | 4% | . | . | 1% | .
CC(C)n1c(=O)c2oc3ccccc3c2n(CC(=O)Nc2ccccc2Cl)c1=O | ? | . | . | -25% | .
COCC(C)n1c(-c2ccc3c(c2)NC(=O)CO3)csc1=Nc1ccc(OC(F)F)cc1 (stereo unspecified) | 6.5µM* | ? | 21µM*! | 5.2µM* | -26
CCOC(=O)c1nc2cc3n(c(C)c-2c1C)C(C)C(C)=C3C (stereo unspecified) | 13µM* | -12% | -8% | ? | -62*
C/C(CC(=O)NCc1ccco1)=N\NC(=O)c1ccc([N+](=O)[O-])cc1Cl | -10% | 2% | 4% | 6% | 15
O=C(COC(=O)CNC(=O)c1ccccc1F)Nc1cccnc1Cl | 1% | -6% | -13% | -13% | 0
Cc1c(Cl)cccc1NC(=O)CSc1nncn1-c1ccccn1 | -13% | 9% | 1% | 4% | -4
O=C(NC1CCCCC1)C(c1cccnc1)N(C(=O)CCl)c1ccc(F)cc1 (stereo unspecified) | 0.58µM* | 10µM* | 13µM* | 0.52µM* | -103*
COc1ccc(N(C(=O)CCl)C(C(=O)NCCc2ccccc2)c2cccs2)cc1Cl (stereo unspecified) | 1.5µM* | 5.8µM* | 18µM* | 2.6µM* | -103*
CC(C)C(=O)N1CCC(c2nc(-c3ccc(S(=O)(=O)N4CCCC4)cc3)no2)CC1 | ? | -5% | 11% | ? | 14
Cn1cc(S(=O)(=O)N2CCCCCC2)cc1C(=O)N1CCN(c2cccc(Cl)c2)CC1 | ? | . | . | 15µM* | .
CC1=C(C(=O)Nc2ccccc2)C(c2ccncc2)n2nc(SCc3ccccc3Cl)nc2N1 (stereo unspecified) | -15% | . | . | -3% | .
Cn1c(N)c(C(=O)CSc2nc(N)cc(N)n2)c(=O)n(C)c1=O | 10% | 3% | 0% | -2% | 11
N#Cc1ccc(NS(=O)(=O)c2ccc(-c3cnc(C4CC4)o3)cc2)cc1 | ? | . | . | 18µM* | .
COc1ccccc1CNc1ncnc2onc(-c3ccc(Cl)cc3)c12 | 21µM* | . | . | ? | .
Cc1ccc(N(Cc2ccccc2)C(=O)c2cc(S(=O)(=O)N3CCOCC3)ccc2F)cc1 | 7.3µM* | 12% | 22% | 18µM* | -9
Cc1ccc(N2C(=O)CC2(C#N)c2ccc(OCc3ccccc3)cc2)cc1 (stereo unspecified) | ? | -28% | -14% | ? | ?
COc1ccc(Cn2c(=N)c(C(=O)NCC3CCCO3)cc3c(=O)n4ccccc4nc32)cc1 (stereo unspecified) | ? | 0% | 0% | ? | -18
O=C(Nc1ccccn1)c1ccc([N+](=O)[O-])o1 | 16µM* | ? | ? | 16µM* | -92*
COCc1nc2ccccc2n1Cc1ccc(C(C)(C)C)cc1 | 26µM* | . | . | 21µM* | .
COC(=O)Nc1ccc(S(=O)(=O)N2c3ccccc3CCC2C)cc1 (stereo unspecified) | 2.6µM* | ? | 2.8µM* | 4.6µM* | 6
O=c1c(-c2ccco2)nc2ccccc2n1C(c1ccccc1)c1nc2ccccc2[nH]1 (stereo unspecified) | 23µM* | ? | ? | 16µM* | -8
CC(C)(C)c1ccc(S(=O)(=O)c2cnc(SCC(=O)Nc3ccc4c(c3)OCCO4)[nH]c2=O)cc1 | 3% | . | . | -2% | .
Cc1cccc(NC(=O)C2CC(=O)n3cnnc3S2)c1 (stereo unspecified) | 5.8µM* | 0% | -2% | 4.6µM* | -7
CCN(CC)CC(=O)Nc1ccc([N+](=O)[O-])cc1 | -12% | 7% | 3% | 3% | -13
